Where a name gives a salt, the structure may show the parent alone. ± gives the standard deviation of the averaged measurements.
Legend:
[1] = system: Saccharomyces cerevisiae BY4741 SeMeCo community; assay: z-score of prototroph abundance vs DMSO median; higher = larger share of this subpopulation than in DMSO controls; conditions: 10 µM; 24 h; SM minimal medium; subpopulation (auxotrophy): Prototroph
Procedure, shortened: (§1)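 Cells of a Saccharomyces cerevisiae BY4741 community, carrying four plasmids that each restored one auxotrophy and encoded a distinct fluorescent protein, were pre-grown overnight to OD600 1.0 and diluted to 0.3. A 70 µl volume was added to 384-well plates acoustically predosed with library drugs (10 µM final) and grown 24 h in minimal SM medium. After paraformaldehyde fixation, automated confocal microscopy was used, with single-auxotroph fluorescent strains for thresholds and autofluorescence correction. The abundance of each subpopulation was scored as a z-score against the vehicle-well median.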

[2] = system: Saccharomyces cerevisiae BY4741 SeMeCo community; assay: z-score of subpopulation abundance vs DMSO median, subpopulation auxotrophic for M; higher = larger share of this subpopulation than in DMSO controls; conditions: 10 µM; 24 h; SM minimal medium; subpopulation (auxotrophy): M
Procedure, shortened: as §1

[3] = system: Saccharomyces cerevisiae BY4741 SeMeCo community; assay: z-score of subpopulation abundance vs DMSO median, subpopulation auxotrophic for L; higher = larger share of this subpopulation than in DMSO controls; conditions: 10 µM; 24 h; SM minimal medium; subpopulation (auxotrophy): L
Procedure, shortened: as §1

[4] = system: Saccharomyces cerevisiae BY4741 SeMeCo community; assay: z-score of subpopulation abundance vs DMSO median, subpopulation auxotrophic for H; higher = larger share of this subpopulation than in DMSO controls; conditions: 10 µM; 24 h; SM minimal medium; subpopulation (auxotrophy): H
Procedure, shortened: as §1

[5] = system: Saccharomyces cerevisiae BY4741 SeMeCo community; assay: z-score of subpopulation abundance vs DMSO median, subpopulation auxotrophic for LM; higher = larger share of this subpopulation than in DMSO controls; conditions: 10 µM; 24 h; SM minimal medium; subpopulation (auxotrophy): LM
Procedure, shortened: as §1

[6] = system: Saccharomyces cerevisiae BY4741 SeMeCo community; assay: z-score of subpopulation abundance vs DMSO median, subpopulation auxotrophic for HM; higher = larger share of this subpopulation than in DMSO controls; conditions: 10 µM; 24 h; SM minimal medium; subpopulation (auxotrophy): HM
Procedure, shortened: as §1

[7] = system: Saccharomyces cerevisiae BY4741 SeMeCo community; assay: z-score of subpopulation abundance vs DMSO median, subpopulation auxotrophic for HU; higher = larger share of this subpopulation than in DMSO controls; conditions: 10 µM; 24 h; SM minimal medium; subpopulation (auxotrophy): HU
Procedure, shortened: as §1

[8] = system: Saccharomyces cerevisiae BY4741 SeMeCo community; assay: z-score of subpopulation abundance vs DMSO median, subpopulation auxotrophic for UM; higher = larger share of this subpopulation than in DMSO controls; conditions: 10 µM; 24 h; SM minimal medium; subpopulation (auxotrophy): UM
Procedure, shortened: as §1

[9] = system: Saccharomyces cerevisiae BY4741 SeMeCo community; assay: z-score of subpopulation abundance vs DMSO median, subpopulation auxotrophic for HL; higher = larger share of this subpopulation than in DMSO controls; conditions: 10 µM; 24 h; SM minimal medium; subpopulation (auxotrophy): HL
Procedure, shortened: as §1

[10] = system: Saccharomyces cerevisiae BY4741 SeMeCo community; assay: z-score of subpopulation abundance vs DMSO median, subpopulation auxotrophic for HLU; higher = larger share of this subpopulation than in DMSO controls; conditions: 10 µM; 24 h; SM minimal medium; subpopulation (auxotrophy): HLU
Procedure, shortened: as §1

[11] = system: Saccharomyces cerevisiae BY4741 SeMeCo community; assay: z-score of subpopulation abundance vs DMSO median, subpopulation auxotrophic for HLM; higher = larger share of this subpopulation than in DMSO controls; conditions: 10 µM; 24 h; SM minimal medium; subpopulation (auxotrophy): HLM
Procedure, shortened: as §1

[12] = system: Saccharomyces cerevisiae BY4741 SeMeCo community; assay: z-score of subpopulation abundance vs DMSO median, subpopulation auxotrophic for HUM; higher = larger share of this subpopulation than in DMSO controls; conditions: 10 µM; 24 h; SM minimal medium; subpopulation (auxotrophy): HUM
Procedure, shortened: as §1

[13] = system: Saccharomyces cerevisiae BY4741 SeMeCo community; assay: z-score of subpopulation abundance vs DMSO median, subpopulation auxotrophic for LUM; higher = larger share of this subpopulation than in DMSO controls; conditions: 10 µM; 24 h; SM minimal medium; subpopulation (auxotrophy): LUM
Procedure, shortened: as §1

[14] = system: Saccharomyces cerevisiae BY4741 SeMeCo community; assay: z-score of subpopulation abundance vs DMSO median, subpopulation auxotrophic for HLUM; higher = larger share of this subpopulation than in DMSO controls; conditions: 10 µM; 24 h; SM minimal medium; subpopulation (auxotrophy): HLUM
Procedure, shortened: as §1

[15] = system: Saccharomyces cerevisiae BY4741 SeMeCo community; assay: mean cell size (pixel area) (pixels); higher = larger cells; conditions: 10 µM; 24 h; SM minimal medium
Procedure, shortened: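 In this assay, mean cell pixel area per well was obtained from automated confocal images of paraformaldehyde-fixed yeast analysed in Harmony. The cells were a Saccharomyces cerevisiae BY4741 community with four plasmids, each complementing one auxotrophy and carrying a fluorescent marker, grown for 24 h in SM medium with drug at a final 10 µM in 384-well plates. Values are averaged across 3 replicates. Same SeMeCo high-content imaging drug screen: Selleck FDA-approved drugs at 10 µM, 24 h in SM medium, 384-well plates, 3 replicates.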

[16] = system: Saccharomyces cerevisiae BY4741 SeMeCo community; assay: z-score of subpopulation abundance vs DMSO median, subpopulation auxotrophic for U; higher = larger share of this subpopulation than in DMSO controls; conditions: 10 µM; 24 h; SM minimal medium; subpopulation (auxotrophy): U
Procedure, shortened: as §1

| Structure (SMILES) | z-score of prototroph abundance [1] | z-score of subpopulation abundance [2] | z-score of subpopulation abundance [3] | z-score of subpopulation abundance [4] | z-score of subpopulation abundance [5] | z-score of subpopulation abundance [6] | z-score of subpopulation abundance [7] | z-score of subpopulation abundance [8] | z-score of subpopulation abundance [9] | z-score of subpopulation abundance [10] | z-score of subpopulation abundance [11] | z-score of subpopulation abundance [12] | z-score of subpopulation abundance [13] | z-score of subpopulation abundance [14] | mean cell size [15] | z-score of subpopulation abundance [16] |
| --- | --- | --- | --- | --- | --- | --- | --- | --- | --- | --- | --- | --- | --- | --- | --- | --- |
| CO/N=C(\C(=O)N[C@@H]1C(=O)N2C(C(=O)O)=CCS[C@H]12)c1csc(N)n1 [Ceftizoxime sodium] | 0.46 | 1.04 | -1.5 | -1.54 | -0.65 | -0.06 | -0.68 | 0.12 | -0.66 | -0.33 | -0.22 | 0.09 | -1.27 | -0.48 |  |  |
| NCCNc1ccc(NCCN)c2c1C(=O)c1ccncc1C2=O [Pixantrone Maleate] | 3.16 | -11.8 | 1.31 | 3.74 | -5.3 | -5.86 | 4.69 | -7.68 | 9.63 | 7.46 |  | -5.6 | -4.09 | -1.46 | 11.8 ± 0.17 | 2.84 |
| CCCNCC(O)COc1ccccc1C(=O)CCc1ccccc1 (configuration not stated) [Propafenone HCl] |  | -0.38 | -0.54 | -0.52 | 0.27 | -0.15 |  | 0.94 |  | -0.61 | -0.63 | -0.3 | 0.61 |  | 12.36 ± 0.1 | 0.55 |
| NNc1nncc2ccccc12 [Hydralazine HCl] | 0.63 | -0.11 | -0.91 |  |  |  | 0.18 | 0.37 | -0.59 | -0.68 | 0.17 | -0.64 | -0.97 | -0.64 | 11.8 ± 0.14 |  |
| COc1ccnc(C[S+]([O-])c2nc3cc(OC(F)F)ccc3[nH]2)c1OC (configuration not stated) [Pantoprazole] | -0.32 | 0.27 | 0.22 | 1.49 |  |  | 0.3 | -0.26 |  | 1.13 | 0.09 |  | -0.41 | 0.7 | 12.4 ± 0.15 | -0.43 |
| CN1[C@@H]2CC[C@H]1C[C@@H](OC(=O)c1c[nH]c3ccccc13)C2 [Tropisetron HCl] | -1 | 1.04 | 0.79 | -0.68 | 1.09 | 0.26 | -0.68 | 0.28 | -0.91 | 0.2 | -0.38 |  | 0.15 | 1.3 |  | -0.06 |
| COc1ccc(CN2CCN(C(c3ccc(F)cc3)c3ccc(F)cc3)CC2)c(OC)c1OC [Lomerizine 2HCl] | -0.1 | -0.52 | 0.3 | -0.09 | 0.33 | 0.78 | 0.22 | -0.33 | 0.04 | 0.88 | 0.32 |  | -0.31 | -0.64 | 12.443 ± 0.0032 | 0.28 |
| CCCCc1oc2ccccc2c1C(=O)c1cc(I)c(OCCN(CC)CC)c(I)c1 [Amiodarone HCl] | -5.29 | 9.41 | -2.82 | 1.97 | 1.3 | 3.86 | 4.02 | 9.26 | 3.55 | 4.05 | 5.74 |  | 6.07 | 5.2 | 11.3 ± 0.26 |  |
| CC(=O)NS(=O)(=O)c1ccc(N)cc1 [Sulfacetamide Sodium] | -0.69 | 0.42 | -0.02 | 0.92 | -0.08 | 0.1 | -0.34 | 0.35 | 0.22 | -0.24 |  | 0.62 | 0.63 | 0.37 | 12.4 ± 0.26 | 0.86 |
| COC(=O)Nc1nc2cc(C(=O)c3ccc(F)cc3)ccc2[nH]1 [Flubendazole] | 0.01 | -0.07 | 0.41 | 1.19 | 0.25 | 0.64 | 0.34 |  |  | 0.3 | -0.42 | 0.06 |  | -0.02 |  | -0.99 |
| Nc1c(CC(=O)O)cccc1C(=O)c1ccccc1 [Amfenac Sodium Monohydrate] | 0.49 | 0.25 | -0.33 | -0.38 | 0.25 | 1.16 |  | -0.16 | -0.27 | 0.63 | 2.36 | 0.74 | -0.56 | 0.57 |  | 0.11 |
| Nc1nc(/C(=C/CC(=O)O)C(=O)N[C@@H]2C(=O)N3C(C(=O)O)=CCS[C@H]23)cs1 [Ceftibuten dihydrate] | 0.52 | 0.21 | 0.22 | -0.33 |  | -0.56 | -0.31 | -0.49 | -0.1 | -0.13 | 0.65 | -1.27 | 0.4 | 0.51 | 12.6 ± 0.21 | -0.28 |
| COc1ccccc1OCC(O)CN1CCN(CC(=O)Nc2c(C)cccc2C)CC1 (configuration not stated) [Ranolazine] | -0.25 | 0.23 | 0.18 | -0.13 | 0.68 | 0.37 | -0.09 | 0.37 | -0.42 | -0.21 | 0.19 | 0.18 | 0.49 | 0.5 |  | -0.29 |
| NC(=O)[C@@H]1CC[C@@H]2CN1C(=O)N2OS(=O)(=O)O [Avibactam sodium] | -0.66 | 0.79 | 0.6 | -0.62 | 0.78 |  |  | 0.5 |  | 0.1 | 0.54 | -0.02 | 0.46 | 1.05 | 12.68 ± 0.1 | 0.13 |
| CCCc1nn(C)c2c(=O)[nH]c(-c3cc(S(=O)(=O)N4CCN(C)CC4)ccc3OCC)nc12 [Sildenafil Mesylate] | -0.95 | -0.91 | 0.21 | -0.01 | -0.29 |  | 1.74 | 0.21 | -0.5 | 0.05 | -0.78 | 1.55 | 0.38 | 0.08 | 12.2 ± 0.17 | 1.64 |
